Assay [1] in a line: qHTS of pediatric cancer cell lines to identify multiple opportunities for drug repurposing: Primary screen for A673 cells (AID 1347092). Also: potency is read from the fitted curve at half-maximal effect; nearly all actives have a fitted effect of over 45% in size. Summed up:
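Cell viability of A673 measured by CellTiter-Glo ATP luminescence after 48 hours compound exposure. Dilution series spanned 0.78 nM to 46 µM (MIPE, 11-point) or 0.59 nM to 46 µM (NPC, 8-point); bortezomib 2.3 uM positive control.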

The nature of assay [2]: qHTS of pediatric cancer cell lines to identify multiple opportunities for drug repurposing: Primary screen for Saos-2 cells (AID 1347097). Also: nearly all actives have a fitted effect of over 40% in size. Also: potency is read from the fitted curve at half-maximal effect. Summed up: (§1)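 Following a 5-hour attachment period, cells at 500-1,000/well received compounds and were cultured for 48 hours. CellTiter-Glo was added and luminescence read to estimate viable, metabolically active cells.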
Assay [3] can be described thus: qHTS of pediatric cancer cell lines to identify multiple opportunities for drug repurposing: Primary screen for SK-N-SH cells (AID 1347098). Also: nearly all actives have a fitted effect of over 65% in size. Also: potency is read from the fitted curve at half-maximal effect. The procedure, abridged:
(§2)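 Cells (500-1,000/well) rested 5 h, then received compounds for 48 h; metabolically active cells were measured by CellTiter-Glo luminescence. Final concentrations spanned up to 46 µM (MIPE, 11-point) or 0.59 nM-46 µM (NPC, 8-point) in primary screens, 11-point in follow-ups.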

The nature of assay [4]: qHTS of pediatric cancer cell lines to identify multiple opportunities for drug repurposing: Primary screen for BT-12 cells (AID 1347101). Also: nearly all actives have a fitted effect of over 25% in size. Also: potency is read from the fitted curve at half-maximal effect. Summed up:
as §2

The nature of assay [5]: qHTS of pediatric cancer cell lines to identify multiple opportunities for drug repurposing: Primary screen for OHS-50 cells (AID 1347103). Also: nearly all actives have a fitted effect of over 40% in size. Also: potency is read from the fitted curve at half-maximal effect. The procedure, abridged: as §2
Assay [6] in a line: qHTS of pediatric cancer cell lines to identify multiple opportunities for drug repurposing: Primary screen for RD cells (AID 1347104). Also: nearly all actives have a fitted effect of over 55% in size. Also: potency is read from the fitted curve at half-maximal effect. The procedure, abridged: as §1
The nature of assay [7]: qHTS of pediatric cancer cell lines to identify multiple opportunities for drug repurposing: Primary screen for MG 63 (6-TG R) cells (AID 1347105). Also: nearly all actives have a fitted effect of over 50% in size. Also: potency is read from the fitted curve at half-maximal effect. Summed up:
as §1

A short description of assay [8]: qHTS of pediatric cancer cell lines to identify multiple opportunities for drug repurposing: Primary screen for Rh30 cells (AID 1347107). Also: nearly all actives have a fitted effect of over 75% in size. Also: potency is read from the fitted curve at half-maximal effect. The procedure, abridged: (§3)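 Viability after 48 h compound treatment at 37C, 500-1,000 cells/well, read as ATP luminescence with CellTiter-Glo. Primary screens used 11-point (MIPE, 0.78 nM-46 µM) or 8-point (NPC, 0.59 nM-46 µM) final concentrations; follow-up screens used 11-point dilutions.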

A short description of assay [9]: qHTS of pediatric cancer cell lines to identify multiple opportunities for drug repurposing: Primary screen for Rh41 cells (AID 1347108). Also: nearly all actives have a fitted effect of over 70% in size. Also: potency is read from the fitted curve at half-maximal effect. Summed up:
as §1

Assay [10] in a line: qHTS of pediatric cancer cell lines to identify multiple opportunities for drug repurposing: Confirmatory screen for NB1643 cells (AID 1347109). Also: potency is read from the fitted curve at half-maximal effect; nearly all actives have a fitted effect of over 45% in size. The procedure, abridged: as §3
Assay [11] is described as follows: qHTS of pediatric cancer cell lines to identify multiple opportunities for drug repurposing: Confirmatory screen for A673 cells (AID 1347110). Also: nearly all actives have a fitted effect of over 65% in size. Also: potency is read from the fitted curve at half-maximal effect. Summed up:
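Viability was read as ATP luminescence (CellTiter-Glo) after 48 h of compound exposure at 37 C in A673 cells seeded at 500-1,000/well. Titrations reached 46 uM final, with 11 points in the confirmatory screen. Concentration-response curves were fitted directly.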

Assay [12] can be described thus: qHTS of pediatric cancer cell lines to identify multiple opportunities for drug repurposing: Confirmatory screen for SK-N-MC cells (AID 1347111).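 Also: cells exposed to compound for 48 h before the readout; nearly all actives have a fitted effect of over 70% in size.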 Also: potency is read from the fitted curve at half-maximal effect. The procedure, abridged:
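SK-N-MC cells at 500-1,000 cells/well in growth media were pre-incubated 5 h, then exposed to compounds at 11-point dilutions for 48 h at 37 degrees C, 5% CO2. Viability was read as CellTiter-Glo luminescence.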

A short description of assay [13]: qHTS of pediatric cancer cell lines to identify multiple opportunities for drug repurposing: Primary screen for SK-N-MC cells (AID 1347093). Also: potency is read from the fitted curve at half-maximal effect. Summed up: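 Metabolically active cells were quantified by ATP-dependent luminescence (CellTiter-Glo, 15 min at room temperature) following 48 h treatment. Cells had been plated at 500-1,000 per well and settled for 5 h beforehand.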

A short description of assay [14]: qHTS of pediatric cancer cell lines to identify multiple opportunities for drug repurposing: Primary screen for NB-EBc1 cells (AID 1347095). Also: potency is read from the fitted curve at half-maximal effect. Summed up:
as §1

Assay [15] can be described thus: qHTS of pediatric cancer cell lines to identify multiple opportunities for drug repurposing: Primary screen for U-2 OS cells (AID 1347096). Also: nearly all actives have a fitted effect of over 50% in size. Also: potency is read from the fitted curve at half-maximal effect. Summed up:
as §3

The nature of assay [16]: qHTS of pediatric cancer cell lines to identify multiple opportunities for drug repurposing: Primary screen for LAN-5 cells (AID 1347100). Also: potency is read from the fitted curve at half-maximal effect. The procedure, abridged:
as §3

Assay [17] is described as follows: qHTS of pediatric cancer cell lines to identify multiple opportunities for drug repurposing: Primary screen for control Hh wild type fibroblast cells (AID 1347106).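 Also: series mostly up to about 46 µM; a drop in luminescence marks cytotoxicity and a rise apparent proliferation; nearly all actives have a fitted effect of over 55% in size.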 The procedure, abridged: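 Cells (500-1,000/well) in growth media were settled 5 h at 37 degrees C, then given compounds for 48 h. Viability was read as CellTiter-Glo luminescence. Primary runs used MIPE at 11 points (0.78 nM-46 µM) and NPC at 8 points (0.59 nM-46 µM); follow-ups used 11 points.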

Assay [18] is described as follows: qHTS of pediatric cancer cell lines to identify multiple opportunities for drug repurposing: Primary screen for BT-37 cells (AID 1347094). Also: potency is read from the fitted curve at half-maximal effect. Summed up:
as §1

Assay [19] in a line: qHTS of pediatric cancer cell lines to identify multiple opportunities for drug repurposing: Primary screen for NB1643 cells (AID 1347099). Also: nearly all actives have a fitted effect of over 50% in size. Also: potency is read from the fitted curve at half-maximal effect. Summed up:
as §1

Assay [20] can be described thus: qHTS of pediatric cancer cell lines to identify multiple opportunities for drug repurposing: Primary screen for Rh18 cells (AID 1347102). Also: nearly all actives have a fitted effect of over 65% in size. Also: potency is read from the fitted curve at half-maximal effect. The procedure, abridged:
as §3

Structures are written as SMILES. Records with an inconclusive call do not appear. Unmarked numbers belong to inactive results. The source made the active and inactive calls. Calls follow the shape of the dose curve; as a rule, active = well fitted curve in the direction sought with a large enough effect; inconclusive = small, poorly fitted or top-dose-only effect, or another doubt; inactive = no such curve, though single readings can be large; an effect the other way counts as inactive or inconclusive.

Consider twelve molecules from PubChem BioAssay (NCATS).

Regarding `COc1cccc2c1C(=O)c1c(O)c3c(c(O)c1C2=O)C[C@@](O)(C(C)=O)C[C@H]3O[C@H]1C[C@H](N)[C@H](O)[C@H](C)O1`, the Potency in assay [1] was 0.0469 µM (active); in assay [2] it was 0.264 µM (active); in [3] it was 0.121 µM (active); in assay [4], 0.0769 µM (active); in [5], 0.344 µM (active); in assay [6], 0.0743 µM (active). Further, the Potency was 0.372 µM (active) in [7]; 0.0469 µM (active) in assay [9]; 0.165 µM (active) in assay [10]; 0.414 µM (active) in assay [11]; 0.165 µM (active) in assay [12]. Besides, the Potency entry in assay [8] is “inactive”.

As to `CC(C)(C)c1nc2c3cc[nH]c(=O)c3c3cc(F)ccc3c2[nH]1`, the Potency in assay [13] was 1.18 µM (active); in assay [3] it was 9.61 µM (active); in [16] it was 2.35 µM (active). For the same molecule, the Potency result in assay [14], in assay [15], in assay [4], in assay [7], in assay [17] and in [8] was “inactive” in each case. The Potency entry in assay [9] is “inactive”.

Take `c1cncc(CN2CCC(n3ncc4c(N5CCOCC5)nc(-c5ccc6[nH]ccc6c5)nc43)CC2)c1`: the Potency was 7.43 µM (active) in assay [13]; 7.69 µM (active) in assay [18]; 4.69 µM (active) in assay [14]; 19.2 µM (active) in assay [3]; 6.62 µM (active) in assay [19]; 14.8 µM (active) in [16]. Also, the Potency was 13.7 µM (active) in [4]; 5.9 µM (active) in [20]; 2.17 µM (active) in assay [5]; 6.62 µM (active) in assay [6]; 14.8 µM (active) in [7]; 14.8 µM (active) in [8]. In [9], the Potency is 3.32 µM (active). Also, the Potency entry in assay [15] was “inactive”.

On to `O=c1[nH]c(=O)n([C@H]2C[C@@H](O)[C@@H](CO)O2)cc1C=CBr`, for which the Potency result in assay [13], in assay [18], in [14], in assay [15], in assay [2] and in assay [19] was “inactive” each time. Moreover, the Potency result in assay [16], in assay [4], in assay [20], in [6], in assay [7] and in [17] was “inactive” each time. The Potency entry in [8] and in [9] was “inactive” in each case.

With `O=C(CCCCCCC(=O)Nc1cccnc1)NO`, the Potency in assay [13] is 2.96 µM (active); in assay [18], 19.3 µM (active); in assay [14], 4.18 µM (active); in assay [15], 11.8 µM (active); in assay [2], 13.2 µM (active); in [3], 6.07 µM (active). Besides, the Potency is 2.96 µM (active) in assay [19]; 2.64 µM (active) in [16]; 10.9 µM (active) in assay [4]; 4.69 µM (active) in assay [20]; 16.6 µM (active) in [6]; 18.7 µM (active) in [7]. The Potency is 18.7 µM (active) in assay [8] and 11.8 µM (active) in assay [9].

For `C[C@](Cc1c[nH]c2ccccc12)(NC(=O)OC1C2CC3CC(C2)CC1C3)C(=O)NC[C@H](NC(=O)CCC(=O)O)c1ccccc1` (stereo not given in full), the Potency in [13] is 20.9 µM (active). The Potency result in [18], in [14], in assay [15], in assay [2], in assay [20] and in assay [5] was “inactive” in each case. Also, the Potency entry in [6], in [17], in assay [8] and in assay [9] was “inactive” in each case.

As to `O=C(NNC(=O)c1ccc(CNS(=O)(=O)c2ccc(F)c(Cl)c2)cc1)c1ccccc1`, the Potency result in [13], in [18], in assay [14], in [2], in assay [3] and in [16] was “inactive” each time. Further, the Potency entry in [4], in [5], in [6], in assay [7], in assay [17] and in assay [8] was “inactive” each time. Moreover, the Potency entry in assay [9] is “inactive”.

For the molecule `COc1ccc(S(=O)(=O)Nc2cc(-c3c(O)ccc4ccccc34)c(O)c3ccccc23)cc1`, the Potency in assay [13] was 3.32 µM (active); in [18] it was 24.3 µM (active); in assay [14], 8.33 µM (active); in [2] it was 4.69 µM (active); in assay [19], 18.7 µM (active); in assay [16] it was 7.43 µM (active). Further, the Potency is 30.6 µM (active) in [4], 10.9 µM (active) in assay [5] and 29.6 µM (active) in assay [6]. For the same molecule, the Potency entry in assay [15] and in [17] was “inactive” throughout.

`CCOC(=O)[C@@H](N)Cc1ccc(-c2cc(O[C@H](c3ccc(Cl)cc3-n3ccc(C)n3)C(F)(F)F)nc(N)n2)cc1`: the Potency in assay [13] is 16.6 µM (active); in assay [18] it was 27.3 µM (active); in assay [2], 18.7 µM (active); in assay [4], 30.6 µM (active); in [5], 24.3 µM (active); in assay [12] it was 32.9 µM (active). In addition, the Potency result in [3] and in assay [17] was “inactive” each time.

For the molecule `COc1ccc(C(C)=O)c(O)c1`, the Potency was 0.0372 µM (active) in [13]; 1.66 µM (active) in assay [2]; 5.26 µM (active) in assay [19]; 6.85 µM (active) in assay [4]; 16.6 µM (active) in assay [6]. Moreover, the Potency entry in assay [14], in [15], in assay [3], in assay [16], in assay [20] and in assay [7] was “inactive” throughout. Moreover, the Potency result in [17], in assay [8], in assay [11] and in assay [12] was “inactive” each time.

As for `CN1CCCN(C(=O)c2cccc(-c3ccc(C=C4C(=O)Nc5ccc(Cl)cc54)o3)c2)CC1`, the Potency was 14.8 µM (active) in assay [13]; 6.85 µM (active) in assay [18]; 3.32 µM (active) in assay [14]; 23.5 µM (active) in assay [2]; 5.9 µM (active) in [19]; 2.09 µM (active) in [16]. Besides, the Potency in [4] was 24.3 µM (active); in assay [20] it was 7.43 µM (active); in assay [5], 13.7 µM (active); in assay [6], 33.2 µM (active); in assay [8], 18.7 µM (active); in [9] it was 18.7 µM (active). In [17], the Potency result is “inactive”.

With `COC1=C(OC)C(=O)C(CC=C(C)CCC=C(C)CCC=C(C)CCC=C(C)CCC=C(C)CCC=C(C)CCC=C(C)CCC=C(C)CCC=C(C)CCC=C(C)C)=C(C)C1=O`, the Potency result in [13], in assay [18], in [14], in [15], in assay [2] and in [3] was “inactive” in each case. For the same molecule, the Potency result in assay [19], in [16], in assay [4], in [20], in assay [6] and in [7] was “inactive” each time. Also, the Potency result in [17], in assay [8] and in assay [9] was “inactive” throughout.
